Each structure is given as a SMILES string. Where a name gives a salt, the structure may show the parent alone. ± gives the standard deviation of the averaged measurements.

The results in this text go back to the supplement of paper PMC8975748.

The test system of this experiment is Saccharomyces cerevisiae BY4741 SeMeCo community. Briefly: mean cell size (pixel area) (pixels); higher = larger cells. Particulars: 10 µM; 24 h; SM minimal medium. In a few lines:
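Drug was acoustically predosed into 384-well plates to a final 10 µM in SM medium, and each well received 70 µl of Saccharomyces cerevisiae BY4741 diluted to OD600 = 0.3 from an overnight preculture at OD600 = 1.0. This four-plasmid fluorescent community carries one fluorescent marker per plasmid, and each plasmid complements one auxotrophy. After 24 h, the cells were fixed with paraformaldehyde and imaged by automated confocal microscopy, and Harmony analysis yielded mean cell pixel area per well. Each value is averaged over 3 replicates. Same SeMeCo high-content imaging drug screen: Selleck FDA-approved drugs at 10 µM, 24 h in SM medium, 384-well plates, 3 replicates.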
`C#CCN[C@@H]1CCc2ccccc21` [Rasagiline Mesylate] registered a mean cell size of 12.49 ± 0.065. The value for `CCCCCOc1ccc(-c2ccc(-c3ccc(C(=O)N[C@H]4C[C@@H](O)[C@@H](O)NC(=O)[C@@H]5[C@@H](O)[C@@H](C)CN5C(=O)[C@H]([C@@H](C)O)NC(=O)[C@H]([C@H](O)[C@@H](O)c5ccc(O)cc5)NC(=O)[C@@H]5C[C@@H](O)CN5C(=O)[C@H]([C@@H](C)O)NC4=O)cc3)cc2)cc1` was 12.6 ± 0.25; that for `COc1cc2c(cc1OC)[C@@H]1Cc3ccc(OC)c(OC)c3CN1CC2` [Rotundine] was 12.5 ± 0.15.

Turning to `C[C@H](NCc1ccc(OCc2cccc(F)c2)cc1)C(N)=O` [Safinamide], the mean cell size worked out at 12.47 ± 0.075. The value for `CC1(C)S[C@@H]2[C@H](NC(=O)COc3ccccc3)C(=O)N2[C@H]1C(=O)O` [Penicillin V potassium salt] was 11.8 ± 0.2. The value for `CC[C@H]1OC(=O)C[C@@H](O)[C@H](C)[C@@H](O[C@@H]2O[C@H](C)[C@@H](O[C@H]3C[C@@](C)(O)[C@@H](O)[C@H](C)O3)[C@H](N(C)C)[C@H]2O)[C@@H](CC=O)C[C@@H](C)C(=O)/C=C/C(C)=C/[C@@H]1CO[C@@H]1O[C@H](C)[C@@H](O)[C@@H](OC)[C@H]1OC` [Tylosin] was 12.16 ± 0.07. The value for `C[N+]1(C)[C@@H]2C[C@@H](OC(=O)C(O)(c3cccs3)c3cccs3)C[C@H]1[C@@H]1O[C@@H]12` [Tiotropium Bromide hydrate] was 12.5 ± 0.25. Turning to `CCC(=O)NS(=O)(=O)c1ccc(-c2c(-c3ccccc3)noc2C)cc1` [Parecoxib Sodium], the mean cell size came out at 12.39 ± 0.068. The value for `CCN(CC)CCOCCOC(=O)C1(c2ccccc2)CCCC1` [Pentoxyverine Citrate] was 12.5 ± 0.13; that for `Cc1cccc(C)c1NC(=O)C1CCCCN1C` (stereo unspecified) [Mepivacaine] was 12.2 ± 0.28. `CC1=C(CC(=O)O)c2cc(F)ccc2/C1=C\c1ccc([S+](C)[O-])cc1` (stereo unspecified) [Sulindac] yielded a mean cell size of 12.4 ± 0.21.

`C#C[C@]1(O)CC[C@H]2[C@@H]3CCC4=CCCC[C@@H]4[C@H]3CC[C@@]21C` [Lynestrenol] yielded a mean cell size of 12.5 ± 0.23. The value for `CN(C)CCCN1c2ccccc2Sc2ccc(Cl)cc21` [Chlorpromazine HCl] was 12.3 ± 0.24. The value for `NC(=O)N1c2ccccc2C=Cc2ccccc21` [Carbamazepine] was 12.5 ± 0.21. The value for `CC(=O)OCC(CCn1cnc2cnc(N)nc21)COC(C)=O` [Famciclovir] was 12.6 ± 0.22. Compound `C[C@@H]1CC(=O)NN=C1c1ccc(NN=C(C#N)C#N)cc1` [Levosimendan] yielded a mean cell size of 12.5 ± 0.19. The value for `N[C@@H](CCC(=O)O)C(=O)O` [(S)-Glutamic acid] was 12.1 ± 0.22; that for `C#CCC(Cc1cnc2nc(N)nc(N)c2n1)c1ccc(C(=O)N[C@@H](CCC(=O)O)C(=O)O)cc1` (stereo partly specified) [Pralatrexate] was 14.4 ± 0.34; that for `C#C[C@]1(O)CC[C@H]2[C@@H]3CCC4=CCCC[C@@H]4[C@H]3C(=C)C[C@@]21CC` [Desogestrel] was 12.3 ± 0.29.

`C=CC[N+]1([C@H]2C[C@H]3[C@@H]4CC[C@H]5C[C@H](O)[C@@H](N6CCOCC6)C[C@]5(C)[C@H]4CC[C@]3(C)[C@H]2OC(C)=O)CCCC1` [Rocuronium Bromide] displayed a mean cell size of 12.44 ± 0.065. The value for `N#CC(c1ccc(Cl)cc1)c1c(Cl)cc(-n2ncc(=O)[nH]c2=O)cc1Cl` (stereo unspecified) [Diclazuril] was 12.52 ± 0.088; that for `COCCCN1CCC(NC(=O)c2cc(Cl)c(N)c3c2OCC3)CC1` [Prucalopride] was 12.6 ± 0.1; that for `CN(C/C=C/C#CC(C)(C)C)Cc1cccc2ccccc12` [Terbinafine HCl] was 12.27 ± 0.088. The value for `CC1(C)[C@H](C(=O)O)N2C(=O)C[C@H]2S1(=O)=O` [Sulbactam sodium] was 12.54 ± 0.013; that for `CC/C(=C(\c1ccccc1)c1ccc(OCCN(C)C)cc1)c1ccccc1` [Tamoxifen] was 11.75 ± 0.092. The value for `COC(=O)C1=C(C)NC(C)=C(C(=O)OCCN2CCN(C(c3ccccc3)c3ccccc3)CC2)C1c1cccc([N+](=O)[O-])c1` (stereo unspecified) [Manidipine 2HCl] was 12 ± 0.3; that for `CN(C)CCN1C(=O)c2cccc3cc(N)cc(c23)C1=O` [Amonafide] was 12.29 ± 0.1. `c1ccc(-c2ccc(C(c3ccccc3)n3ccnc3)cc2)cc1` (stereo unspecified) [Bifonazole] came in with a mean cell size of 12.65 ± 0.082. The compound `CO/N=C(\C(=O)N[C@@H]1C(=O)N2C(C(=O)O)=C(Cn3ccc(=N)n3CCO)CS[C@H]12)c1csc(N)n1` [Cefoselis Sulfate] had a mean cell size of 12.3 ± 0.24.

`OC(CCN1CCCCC1)(c1ccccc1)C1CCCCC1` (stereo unspecified) [Trihexyphenidyl hydrochloride]: the mean cell size was 12.5 ± 0.24. On to `C[C@H](NCc1ccc(OCc2cccc(F)c2)cc1)C(N)=O` [Safinamide Mesylate], for which the mean cell size is 12.4 ± 0.16.
